In publication PMC11062922 (Nature Chemical Biology, 2023):
Like-named read-outs stand apart in the source and are kept apart here.

Assays:
[1] = tested on: TNIK; conditions: read-out: apparent Kd, n = 1
[2] = tested on: ULK3; conditions: read-out: apparent Kd, n = 1

In the case of Lestaurtinib, the potency estimated from few doses ([1]; compound concentrations:100 nM and 1000 nM (sheet 'Lestaurtinib' of Supplementary Table 1),run:Lestaurtinib_02795_R2,Plate:MR022) is reported as 154 nM, the potency estimated from few doses ([1]; compound concentrations:100 nM and 1000 nM (sheet 'Lestaurtinib' of Supplementary Table 1),run:Lestaurtinib_02795_R3,Plate:MR022) is reported as 504 nM and the potency estimated from few doses ([1]; compound concentrations:100 nM and 1000 nM (sheet 'Lestaurtinib' of Supplementary Table 1),run:Lestaurtinib_02802_R1,Plate:MR029) is reported as 121 nM. It also gave a potency estimated from few doses ([1]; compound concentrations:100 nM and 1000 nM (sheet 'Lestaurtinib' of Supplementary Table 1),run:Lestaurtinib_02802_R2,Plate:MR029) of 141 nM, a potency estimated from few doses ([1]; compound concentrations:100 nM and 1000 nM (sheet 'Lestaurtinib' of Supplementary Table 1),run:Lestaurtinib_02896_R1,Plate:MR030) of 444 nM and a potency estimated from few doses ([1]; compound concentrations:100 nM and 1000 nM (sheet 'Lestaurtinib' of Supplementary Table 1),run:Lestaurtinib_02896_R2,Plate:MR030) of 356 nM. The potency estimated from few doses ([1]; compound concentrations:100 nM and 1000 nM (sheet 'Lestaurtinib' of Supplementary Table 1),run:Lestaurtinib_02896_R3,Plate:MR030) was 484 nM, the potency estimated from few doses ([1]; compound concentrations:100 nM and 1000 nM (sheet 'Lestaurtinib' of Supplementary Table 1),run:Lestaurtinib_03172_R2,Plate:MR031) was 157 nM and the potency estimated from few doses ([1]; compound concentrations:100 nM and 1000 nM (sheet 'Lestaurtinib' of Supplementary Table 1),run:Lestaurtinib_03172_R3,Plate:MR031) was 561 nM. The potency estimated from few doses ([1]; compound concentrations:100 nM and 1000 nM (sheet 'Lestaurtinib' of Supplementary Table 1),run:Lestaurtinib_03252_R1,Plate:MR032) was 143 nM, the potency estimated from few doses ([1]; compound concentrations:100 nM and 1000 nM (sheet 'Lestaurtinib' of Supplementary Table 1),run:Lestaurtinib_03260_R1,Plate:MR033) was 428 nM and the potency estimated from few doses ([1]; compound concentrations:100 nM and 1000 nM (sheet 'Lestaurtinib' of Supplementary Table 1),run:Lestaurtinib_03260_R2,Plate:MR033) was 808 nM. For the same substance, the potency estimated from few doses ([1]; compound concentrations:100 nM and 1000 nM (sheet 'Lestaurtinib' of Supplementary Table 1),run:Lestaurtinib_03260_R3,Plate:MR033) was 717 nM, the potency estimated from few doses ([2]; compound concentrations:100 nM and 1000 nM (sheet 'Lestaurtinib' of Supplementary Table 1),run:Lestaurtinib_02339_R1,Plate:MR001) was 270 nM and the potency estimated from few doses ([2]; compound concentrations:100 nM and 1000 nM (sheet 'Lestaurtinib' of Supplementary Table 1),run:Lestaurtinib_02339_R3,Plate:MR001) was 265 nM. The potency estimated from few doses ([2]; compound concentrations:100 nM and 1000 nM (sheet 'Lestaurtinib' of Supplementary Table 1),run:Lestaurtinib_02364_R1,Plate:MR002) was 301 nM, the potency estimated from few doses ([2]; compound concentrations:100 nM and 1000 nM (sheet 'Lestaurtinib' of Supplementary Table 1),run:Lestaurtinib_02364_R2,Plate:MR002) was 295 nM and the potency estimated from few doses ([2]; compound concentrations:100 nM and 1000 nM (sheet 'Lestaurtinib' of Supplementary Table 1),run:Lestaurtinib_02367_R1,Plate:MR003) was 146 nM. It also gave a potency estimated from few doses ([2]; compound concentrations:100 nM and 1000 nM (sheet 'Lestaurtinib' of Supplementary Table 1),run:Lestaurtinib_02367_R2,Plate:MR003) of 218 nM, a potency estimated from few doses ([2]; compound concentrations:100 nM and 1000 nM (sheet 'Lestaurtinib' of Supplementary Table 1),run:Lestaurtinib_02367_R3,Plate:MR003) of 228 nM and a potency estimated from few doses ([2]; compound concentrations:100 nM and 1000 nM (sheet 'Lestaurtinib' of Supplementary Table 1),run:Lestaurtinib_02381_R1,Plate:MR004) of 154 nM. For the same substance, the potency estimated from few doses ([2]; compound concentrations:100 nM and 1000 nM (sheet 'Lestaurtinib' of Supplementary Table 1),run:Lestaurtinib_02407_R1,Plate:MR005) was 137 nM, the potency estimated from few doses ([2]; compound concentrations:100 nM and 1000 nM (sheet 'Lestaurtinib' of Supplementary Table 1),run:Lestaurtinib_02422_R1,Plate:MR006) was 113 nM and the potency estimated from few doses ([2]; compound concentrations:100 nM and 1000 nM (sheet 'Lestaurtinib' of Supplementary Table 1),run:Lestaurtinib_02422_R2,Plate:MR006) was 60.5 nM. The potency estimated from few doses ([2]; compound concentrations:100 nM and 1000 nM (sheet 'Lestaurtinib' of Supplementary Table 1),run:Lestaurtinib_02422_R3,Plate:MR006) was 134 nM, the potency estimated from few doses ([2]; compound concentrations:100 nM and 1000 nM (sheet 'Lestaurtinib' of Supplementary Table 1),run:Lestaurtinib_02437_R1,Plate:MR007) was 239 nM and the potency estimated from few doses ([2]; compound concentrations:100 nM and 1000 nM (sheet 'Lestaurtinib' of Supplementary Table 1),run:Lestaurtinib_02437_R2,Plate:MR007) was 253 nM. For the same substance, the potency estimated from few doses ([2]; compound concentrations:100 nM and 1000 nM (sheet 'Lestaurtinib' of Supplementary Table 1),run:Lestaurtinib_02437_R3,Plate:MR007) was 22.5 nM, the potency estimated from few doses ([2]; compound concentrations:100 nM and 1000 nM (sheet 'Lestaurtinib' of Supplementary Table 1),run:Lestaurtinib_02438_R2,Plate:MR008) was 236 nM and the potency estimated from few doses ([2]; compound concentrations:100 nM and 1000 nM (sheet 'Lestaurtinib' of Supplementary Table 1),run:Lestaurtinib_02438_R3,Plate:MR008) was 286 nM. For the same substance, the potency estimated from few doses ([2]; compound concentrations:100 nM and 1000 nM (sheet 'Lestaurtinib' of Supplementary Table 1),run:Lestaurtinib_02443_R1,Plate:MR009) was 231 nM, the potency estimated from few doses ([2]; compound concentrations:100 nM and 1000 nM (sheet 'Lestaurtinib' of Supplementary Table 1),run:Lestaurtinib_02443_R2,Plate:MR009) was 239 nM and the potency estimated from few doses ([2]; compound concentrations:100 nM and 1000 nM (sheet 'Lestaurtinib' of Supplementary Table 1),run:Lestaurtinib_02443_R3,Plate:MR009) was 196 nM. The potency estimated from few doses ([2]; compound concentrations:100 nM and 1000 nM (sheet 'Lestaurtinib' of Supplementary Table 1),run:Lestaurtinib_02473_R1,Plate:MR010) was 232 nM, the potency estimated from few doses ([2]; compound concentrations:100 nM and 1000 nM (sheet 'Lestaurtinib' of Supplementary Table 1),run:Lestaurtinib_02473_R2,Plate:MR010) was 253 nM and the potency estimated from few doses ([2]; compound concentrations:100 nM and 1000 nM (sheet 'Lestaurtinib' of Supplementary Table 1),run:Lestaurtinib_02482_R1,Plate:MR011) was 240 nM.
